The record followed here is PubChem BioAssay AID1220 (Sanford-Burnham Center for Chemical Genomics, 2008).

As a reminder, the inhibition is the relative decrease from the control value, in per cent.

In all, about 190,000 compounds went through this assay and about 1,300 (0.68%) were called active. For the sample, actives were picked, then their nearest neighbours and some compounds at random. Unmarked numbers belong to inactive results. Rule as the data show it: active = inhibition above about 50%; inactive = the rest.

The target of the test is Mannose-6-phosphate isomerase (Homo sapiens) (UniProt P34949). Briefly: human PMI inhibitors, high substrate, primary screen, biochemical, fluorescence intensity, high mannose 6-phosphate (AID 1220). The note with it: recombinant PMI enzyme, coupled fluorescence intensity; at 20 µM; active compounds read high.
Chain of Mannose-6-phosphate isomerase (Homo sapiens) (P34949 whole entry, looked up): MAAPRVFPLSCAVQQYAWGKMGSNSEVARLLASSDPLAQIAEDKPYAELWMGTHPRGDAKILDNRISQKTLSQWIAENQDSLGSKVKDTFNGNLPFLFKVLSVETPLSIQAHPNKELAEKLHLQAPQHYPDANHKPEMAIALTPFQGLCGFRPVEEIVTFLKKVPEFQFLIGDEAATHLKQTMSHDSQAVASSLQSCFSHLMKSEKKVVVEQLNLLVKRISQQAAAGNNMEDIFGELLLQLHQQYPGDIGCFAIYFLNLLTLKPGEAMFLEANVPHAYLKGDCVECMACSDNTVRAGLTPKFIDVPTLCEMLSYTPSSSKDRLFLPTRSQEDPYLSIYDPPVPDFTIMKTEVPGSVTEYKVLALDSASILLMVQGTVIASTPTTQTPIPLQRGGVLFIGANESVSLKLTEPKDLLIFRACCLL
On to `CCc1ccc(C2C(C#N)=C(N)OC3=C2C(=O)CCC3)s1` (centres undefined), for which the inhibition was 6.1%. As to `COc1ccc(CC(=O)Nc2ccc(-c3cn4ccc(C)cc4n3)cc2)cc1`, the inhibition was -1.3%. `O=C(Oc1c(CN2CCOCC2)cc(Cl)c2cccnc12)c1cccs1`: the inhibition was 56.4% (active). With `O=C1c2ccccc2-c2nccnc21`, the inhibition is 6.6%. The same measure for `Fc1cc(F)cc(NC(=S)N2CCC(c3ccccc3)C2)c1` (centres undefined): -2.1%.

In the case of `CC(=O)Nc1ccc(NC2=C/C(=N/S(=O)(=O)c3cccs3)c3ccccc3C2=O)cc1`, the inhibition was 54.1% (active).

With `c1ccc(CN2CCN(C3=Nc4cccc5cccc3c45)CC2)cc1`, the inhibition is 21.9%. The same measure for `CCOC(=O)c1cc2occc2n1CC(=O)Nc1ccc(OC)cc1OC`: 9%.

In the case of `Brc1ccc2[nH]ncc2c1`, the inhibition is -2.5%. Consider `CCOC(=O)c1c(C)[nH]c2c1cc(O)c1ccccc12`, for which the inhibition is 61.2% (active). As to `CC(=O)Nc1cc(C(=O)N2CCCC2)ccc1S(=O)(=O)c1ccc(Cl)cc1`, the inhibition was 2.8%. For `CC(/C=N/NC(=O)CSc1nc2ccccc2n1C)=C\c1ccco1` the value was 58.6% (active); for `CCN(C(=O)CSc1nnc(-c2ccncc2)n1-c1ccccc1)C1CCS(=O)(=O)C1` (centres undefined), -2.5%.

For the compound `CC(=O)c1c(C)[nH]c(C(=O)NCCc2ccccc2)c1C`, the inhibition is 2.6%.

On to `COc1ccc(-n2c(C)cc(C(=O)COc3ccc(C)nc3[N+](=O)[O-])c2C)cc1`, for which the inhibition was 41%.

Regarding `CCN1C(=O)/C(=C\C=C2/C=CC=CN2CC)SC1=S`, the inhibition is 65.6% (active). In the case of `Cc1cc(Br)ccc1-n1[nH]c(C)c(C=Nc2cccc3nsnc23)c1=O`, the inhibition is 70.9% (active).

As to `CC(C)(C)C1=CC(=O)C(N2CCOCC2)=CC1=O`, the inhibition is 65.3% (active).

In the case of `Nc1cc(Cl)ccc1N1CCCC1`, the inhibition was 36.3%. Regarding `Oc1[nH]c2ccccc2c1/C=N/c1nccs1`, the inhibition was -1%. For `CC1=CC(C)(C)Nc2cc(C)c(C)cc21` the value was 56.3% (active); for `CCOc1ccc(NCC2CCOC(C)(C)C2)cc1` (centres undefined), 50.9% (active); for `CCN(CC)CCCNC(=O)CSc1c2c(nc3cc(Cl)ccc13)CCCC2`, -5.8%. With `CCN(CC)c1nc(N)c2c(N)nc3c(c2c1C#N)CC(c1ccccc1)O3` (centres undefined), the inhibition was 31.2%. On to `COC(=O)C1C(c2ccc(N(C)C)cc2)C(C(=O)OC)S(=O)(=O)CS1(=O)=O` (centres undefined), for which the inhibition was 15%. In the case of `CSc1nc2c(c(=O)n1C)SC(C)C2` (centres undefined), the inhibition was 4.1%.

Regarding `CCOC(=O)c1c(N)c(C#N)cn1-c1ccccc1`, the inhibition was 10%. For `O=C(Cc1ccc(F)cc1)N/N=C/c1ccccn1` the value was 16.5%.

As for `O=C1C(Nc2ccccc2)=C/C(=N/S(=O)(=O)c2cccs2)c2ccccc21`, the inhibition was 40.7%. The same measure for `CS(=O)(=O)N(Cc1ccccc1)c1ccc(C(=O)N2CCOCC2)cc1`: 11.2%.

Regarding `COc1ccc(OC)c2c1C(=O)c1ccccc1C2=O`, the inhibition was -55.2%. Take `CC1=NN(c2nc(-c3ccc(C)cc3)cs2)C(=O)C1N=Nc1ccc2ccccc2c1` (centres undefined): the inhibition was 10.1%.

In the case of `CCOC(=O)c1c(C)c(C(=O)NCc2cccnc2)c(C)n1CC`, the inhibition is 108% (active). On to `O=C(CNC(=O)/C(=C\c1ccc(F)cc1)NC(=O)c1ccccc1)OCc1ccccc1`, for which the inhibition was 0.8%. `COc1cc(C2/C(=C(\O)c3ccc4c(c3)CC(C)O4)C(=O)C(=O)N2CCCn2ccnc2)ccc1O` (centres undefined): the inhibition is 54.7% (active). For `COc1ccccc1OCc1ccc(C(=O)OCC2CCCO2)o1` (centres undefined) the value was -2%; for `Cc1ccn2c(=O)cc(C)nc2c1`, 9%; for `O=S(=O)(NC1CCCCC1Sc1ncccn1)c1ccc(Cl)cc1` (centres undefined), -26%.

For the compound `CC(NS(=O)(=O)c1ccc(Br)cc1)C(c1cccs1)N1CCOCC1` (centres undefined), the inhibition is 10.2%. In the case of `CC(C)CC(N=Cc1c(O)c2ccccc2oc1=O)C(=O)O` (centres undefined), the inhibition was -10.2%. For `CCN1CCN(c2nc(-c3ccncc3)nc3ccccc23)CC1` the value was 6.3%; for `CCOC(=O)C1Sc2ccccc2NC1=O` (centres undefined), 36.5%; for `Cc1nn(-c2ccccc2)c(Cl)c1/C=N/NC(=O)c1cccnc1`, -3.1%. For `Cc1[nH]c2ccccc2c1CCNC(=O)c1c(N)no[n+]1[O-]` the value was 15.2%.

As for `CCCC(=O)NCCc1nc2ccccc2n1CC(=O)c1ccccc1`, the inhibition is 4.9%. For the compound `CCN(CC)c1ccc(C=Nc2ccccc2)c(O)c1`, the inhibition was 61.8% (active).

Turning to `CC(C)Cn1c(N2CCN(CC(=O)Nc3ccc(Cl)cc3)CC2)nc2ccccc21`, the inhibition is 13.8%. For the compound `Cc1ccc(O)c(N=Cc2cc(Cc3ccccc3)cc([N+](=O)[O-])c2O)c1`, the inhibition was 63.3% (active). For `CCNC(=S)Nc1ccc(S(=O)(=O)Nc2cc(C)nc(C)n2)cc1` the value was -7.6%. For `COc1cc2cnncc2cc1OC`, the inhibition was -4.8%. Turning to `CC[n+]1c(/C=C/N(C)c2ccccc2)oc2ccccc21`, the inhibition was 36.4%. The same measure for `CCN(CC)c1ccc(N2C(=O)c3ccccc3C2=O)cc1`: 4.2%; for `COc1cc(OC)c2c(O)c3c(c(-c4c5c(c(O)c6c(OC)cc(OC)cc46)CO[C@@H](C)[C@H]5O)c2c1)[C@H](O)[C@H](C)OC3`: 54.8% (active); for `COc1ccc(-c2nc(N3CCCC3)[nH]c(=O)c2C#N)cc1`: -5.5%. The same measure for `C=CCSC1=N/C(=C\c2cc(OCC)c(OC(C)=O)c([N+](=O)[O-])c2)C(=O)S1`: 38.8%; for `Cc1csc(=Nc2c(C)n(C)n(-c3ccccc3)c2=O)n1-c1ccccc1`: 5.3%; for `CN(C)/N=C/c1c(O)ccc2ccccc12`: 26.9%. Turning to `Cc1ccc(C)c(NC(=O)CCC(=O)NNC(=O)C(c2ccccc2)c2ccccc2)c1`, the inhibition was -16.3%. `COc1cccc(C=Nc2cc(C)cc(C)c2)c1O`: the inhibition was 17.1%.

As to `CCCCCCNS(=O)(=O)c1ccc(OC)c(OC)c1`, the inhibition was 5.6%. The same measure for `CCCc1nnc2c(N(C)S(=O)(=O)c3ccccc3)nc3ccccc3n12`: 4.2%; for `Cc1cc(-n2c(C)cc(C(=O)COc3ccccc3[N+](=O)[O-])c2C)no1`: 9.1%; for `CCCC(=O)NC(c1cccs1)c1cc(Cl)c2cccnc2c1O` (centres undefined): 38.8%. `O=C(CCN1CCN(c2ccccc2F)CC1)Nc1ccccc1F`: the inhibition is -3.7%. The same measure for `CC1CCN(c2c(NCC3CCC(C(=O)NCCc4ccccc4)CC3)c(=O)c2=O)CC1` (centres undefined): 1.2%; for `CCCN1CCCc2ccccc21`: -58.9%; for `CCC1CCCCN1C(=O)c1sc2ncnc(N(CC)CC)c2c1C` (centres undefined): -1.9%. Regarding `CC(Sc1nnc(NC2CCCCC2)s1)C(=O)Nc1ccc2c(c1)C(=O)c1ccccc1C2=O` (centres undefined), the inhibition is -14.7%. Consider `CC[n+]1ccc(C[n+]2ccccc2)c2ccccc21`, for which the inhibition was 97.1% (active).
